High-throughput results: PubChem, National Center for Advancing Translational Sciences (NCATS)
TRHR enhancer: allosteric enhancers of human TRH receptor | 360,000 compounds, 0.66% hits | TRHR cells, fluo-8 calcium fluorescence, EC20 TRH enhancement | P34981 | enhancement, % at 2 µM; in the data active = enhancement above about 30%; also: 0% is about no effect
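Enhancer read-out: after compound pinning and an initial kinetic agonist-mode read, an EC20 of TRH (10 nM final) was injected and fluo-8 calcium signal (Ex 480/Em 530) followed at 1 s/cycle for 100 cycles in TRHR-expressing cells.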
TRHR ag: TRH receptor (human) agonism; P34981; TRHR cells, calcium flux fluo-8, FDSS agonist mode; activation, % at 2 µM; 360,000 compounds, 0.18% hits; also: 0% is about no effect
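Steps: seed TRHR cells overnight; add fluo-8 no-wash Ca dye, RT 30 min–1.5 h; record 10 s baseline; pin-transfer compounds; monitor fluorescence 1 cycle/s for the agonist window. Calcium increases flag candidate agonists.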
D1 potentiator: potentiators of human D1 dopamine receptor. P21728. HEK293 TREx D1 cells, calcium flux, dopamine EC20 potentiation. potentiation, % at 10 µM. 360,000 compounds, 0.036% hits; in the data active = potentiation above about 30%; also: 0% is about no effect
Target sequence (P21728 whole entry, looked up): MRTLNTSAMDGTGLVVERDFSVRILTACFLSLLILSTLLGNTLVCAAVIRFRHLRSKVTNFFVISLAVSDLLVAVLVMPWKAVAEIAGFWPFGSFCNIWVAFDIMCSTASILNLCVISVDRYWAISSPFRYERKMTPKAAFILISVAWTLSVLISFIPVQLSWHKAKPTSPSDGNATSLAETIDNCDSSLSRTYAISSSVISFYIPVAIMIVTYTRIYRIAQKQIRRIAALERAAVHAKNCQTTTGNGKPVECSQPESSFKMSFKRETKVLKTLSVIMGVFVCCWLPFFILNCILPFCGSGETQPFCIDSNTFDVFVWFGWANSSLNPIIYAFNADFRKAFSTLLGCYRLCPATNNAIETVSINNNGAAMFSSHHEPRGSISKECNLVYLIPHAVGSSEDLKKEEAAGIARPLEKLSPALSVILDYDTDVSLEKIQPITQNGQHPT
D1 agonist: human D1 receptor agonism; 360,000 compounds, 1% hits; AID 504660; activation, % at 2 µM; HEK293 T-REx D1 cells, calcium flux, agonist mode; P21728; also: 0% is about no effect
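Agonism was scored from calcium flux recorded over 180 s (1 read/s) after pintool compound addition, following a 10-cycle baseline. Cells were inducible force-coupled HEK293 TREx D1, plated overnight at 30 C and loaded with no-wash calcium dye.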
D1 antagonist: blocks dopamine activation of the human D1 receptor; HEK293 TREx D1 cells, calcium flux, dopamine EC80; active compounds read low; activity change, negative = inhibition, % at 10 µM; 360,000 compounds, 3.2% hits; AID 504652; in the data active = activity change below about -30%; also: % is scaled to controls: 0 for no effect and ±100 for the full control effect
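After overnight tetracycline induction at 30 C, force-coupled D1 HEK293 cells took up a no-wash calcium dye at room temperature. Compounds were added and monitored 180 s, and the response to EC80 dopamine was then recorded.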
LDHA inh: inhibitors of human lactate dehydrogenase A | P00338 | purified LDHA, NADH/diaphorase-resazurin fluorescence; active compounds read low | activity change, % (values are at about 110 or 230 µM) | 480,000 compounds, 0.15% hits | AID 1347041; in the data active = activity change below about -30%;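 also: plate controls were DMSO wells for no effect and wells without enzyme for full effect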
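Human LDH5 at 2 nM final in Tris HCl pH 7.4 with 0.06 mM NADH and 0.2 mM pyruvate, reacted 5 minutes at room temperature. Remaining NADH coupled via diaphorase/resazurin; resorufin fluorescence read at 0 and 20 minutes, normalized to enzyme-free and DMSO wells.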
An asterisk follows results filed as active; · = no result shown; ! = not confirmed by another sample. A selection: hits, their analogues and other compounds. The true share with any hit is near 3.6%. Rule as the data show it, unless noted: active = activation above about 30%; inactive = the rest.

SMILES | TRHR enhancer | TRHR ag | D1 potentiator | D1 agonist | D1 antagonist | LDHA inh
CCCCn1c(=O)[nH]c(=O)c2c1nc(CSc1nnnn1C1CCCC1)n2CC | · | · | · | · | · | 7.9
CC(=O)c1c(C)[nH]c(C(=O)C(C)OC(=O)c2ccc(F)cc2Cl)c1C (stereo unspecified) | · | · | · | · | · | 10.3
COc1ccc(/C=N/n2cc(-c3ccccc3)nc2N)cc1 | -6.2 | 0.1 | -6.9 | 1.5 | -2.8 | 1.4
COc1ccc(CN2CCC(CO)(CCOc3ccccc3)CC2)c(OC)c1C | 2.4 | 1.5 | -4.7 | 66.4* | -30.7* | -9.1
Cc1cc(/C=C2\SC(=S)NC2=O)c(C)n1-c1cccc(O)c1 | -3.7 | 3.8 | -1.1 | 33.9* | 0.9 | -11.6
CCOC(=O)Cn1c(=O)n(C2CCCC2)c(=O)c2ccccc21 | 40.5* | -1.2 | 5.8 | 0.3 | 6.7 | 1.7
Cc1ccc(-n2nc(C(=O)N(C)c3ccccc3Cl)c3c4ccccc4n(C)c3c2=O)cc1 | 8.3 | 55.8* | 4.0 | 1.7 | 12.2 | -1.7
COc1ccccc1Nc1nc(-c2ccc3c(c2)CC(C)N3S(C)(=O)=O)cs1 (stereo unspecified) | · | · | · | · | · | 8.3
COCc1cc(CN2CCCC(C(=O)Nc3ccc(-c4ccco4)cc3)C2)ccc1OC (stereo unspecified) | 22.4 | 0.5 | 3.8 | 1.9 | -30.1* | -2.6
CC1(C)CC(=O)C2=C(C1)OC(/N=C/N1CCOCC1)=C(C#N)C2c1ccccc1 (stereo unspecified) | -0.5 | -0.3 | 3.0 | 0.3 | -1.9 | -5.8
CCN(CC)C(=O)C1CCCN(c2ccccc2[N+](=O)[O-])C1 (stereo unspecified) | 37.3* | -1.1 | -7.9 | 7.6 | -6.4 | -5.2
COc1cc(/C=C/C(=O)OCC(=O)NCCc2ccccc2)ccc1OC(F)F | 0.7 | -0.9 | -6.9 | 14.2 | -30.3* | -9.9
Cc1ccc(S(=O)(=O)NCCN2CCN(S(=O)(=O)c3ccccc3Cl)CC2)cc1 | -6.3 | 0.0 | -6.8 | 6.9 | -53.1* | -5.8
O=C(COC(=O)c1cccc2c1C(=O)c1ccccc1C2=O)NC1CCCCC1 | 4.3 | 0.5 | 3.4 | 6.7 | -77.8* | 18.8
COC(=O)c1ccccc1NC(=O)Cn1c(-c2nonc2N)nc2ccccc21 | 1.1 | -0.5 | -10.4 | 0.4 | -67.5* | -15.2
CC(C)CN(C(=O)COC(=O)c1cc2ccccc2oc1=O)C1CCS(=O)(=O)C1 (stereo unspecified) | 1.1 | -0.1 | 15.2 | 4.2 | 1.1 | ·
O=C(CSc1nccn1-c1ccc(Cl)cc1)Nc1ccc2c(c1)OCO2 | 1.4 | -0.9 | -10.5 | 5.2 | -49.3* | -1.7
N#C/C(=C/c1ccncc1)c1nc2ccccc2s1 | 15.9 | 15.7 | -2.1 | 100.9* | 1.0 | 9.4
CC(=O)Nc1ccc(S(=O)(=O)Nc2ccc(C(=O)NCC(=O)O)cc2)cc1 | 7.2 | 0.7 | -3.4 | 1.7 | -65.9* | -1.1
O=C(COC(=O)c1ccccc1C(=O)c1ccc(Cl)c([N+](=O)[O-])c1)NC1CCCCCC1 | -1.5 | -0.8 | -4.5 | 2.8 | -34.5* | -4.6
CC(=O)c1ccc(NC(=O)c2ccccc2Sc2ncnc3sc(C)c(C)c23)cc1 | -0.5 | -0.2 | -0.9 | 1.1 | 3.6 | -15.5
CC(C(=O)NCCc1c[nH]c2ccccc12)N1CCCCCC1 (stereo unspecified) | · | · | · | · | · | 0.6
C=C(C)Cn1c(NCCCOCC)nc2c1c(=O)n(C)c(=O)n2C | · | · | · | · | · | -5.5
Cc1ccc(C(=O)NC(=S)N(C)C2CCCCC2)cc1 | -0.8 | -0.3 | 8.7 | -0.3 | -41.1* | -3.4
CC(=O)c1ccc(OCc2c(F)cccc2Cl)cc1 | · | · | · | · | · | 7.4
SMILES | TRHR enhancer | TRHR ag | D1 potentiator | D1 agonist | D1 antagonist | LDHA inh
CCN(CC(=O)NCc1ccc(Cl)cc1)C(=O)/C=C/c1ccc(C#N)cc1 | -1.9 | 0.7 | -3.3 | -0.8 | -2.7 | -15.9
COc1ccc(NC(=S)NCc2ccccc2Cl)c(OC)c1 | -9.7 | -0.1 | -8.9 | -1.8 | -32.6* | -5.9
Cc1ccc(NC(=O)Nc2cc(S(C)(=O)=O)ccc2Cl)cc1 | -3.0 | -0.6 | -3.2 | 2.6 | -38.2* | -1.4
CCC(C)c1ccccc1OCCCNC1CCCC1 (stereo unspecified) | 1.8 | 3.5 | 1.7 | 38.7* | -33.5* | -7.2
COc1cc(CNC(=O)c2ccccc2-c2nc(-c3ccc(F)cc3)no2)cc(OC)c1OC | · | · | · | · | · | 0.6
C=CC[C@H]1CC=C[C@H](CC=C)[N+]1(C)C | · | · | · | · | · | 1.4
CC(C)(C)C(=O)N1CCN(c2ccc(NC(=O)c3ccc4c(c3)OCCO4)cc2)CC1 | -3.7 | 0.9 | -4.4 | 4.8 | -30.3* | -5.1
Cc1cc(F)c(F)c(C(=O)N2CCCCC2C)c1Cl (stereo unspecified) | -4.0 | -0.2 | 0.9 | 1.5 | -31.0* | -6.1
Cc1nc2cc(NC(=O)c3cccc(OC(F)F)c3)ccc2o1 | · | · | · | · | · | -8.3
COC(=O)CNC(=O)c1ccc(CN)cc1 | · | · | · | · | · | 7.9
Cn1nnc2cc(C(=O)NC(C)(C)C)ccc21 | 2.2 | 0.3 | -4.3 | 0.8 | -2.8 | -0.6
Cc1noc(C)c1S(=O)(=O)NC1CCN(Cc2ccccc2)CC1 | 6.3 | 0.5 | -4.3 | 5.9 | -40.7* | -2.5
CCOc1ccccc1NC(=O)CN(c1cccc(Cl)c1Cl)S(C)(=O)=O | · | · | · | · | · | 10.6
Cc1ncc(CN2CCCC(C(=O)Nc3ccc(-c4ccco4)cc3)C2)cn1 (stereo unspecified) | 2.8 | 0.3 | 1.9 | 3.5 | 20.5 | -11.6
Cc1cccc(C(=O)Nc2oc(-c3ccccc3)cc2C#N)c1 | -3.4 | 0.3 | -4.1 | 6.3 | -48.5* | -0.5
O=C(CSc1nnc2ccccn12)c1ccc(Cl)cc1Cl | · | · | · | · | · | 3.2
CC(C)CC(C(=O)NC(=O)NCc1ccccc1)N1C(=O)c2ccccc2C1=O (stereo unspecified) | -0.6 | 0.1 | -9.4 | 1.5 | -78.8* | -6.6
Cc1ccc2nc(-c3c[nH]c4ccccc34)c(Nc3ccccc3C)n2c1 | 11.6 | 0.0 | 0.1 | -0.9 | -8.7 | -8.6
COCCN(CCOC)C(=O)c1c[nH]c2ccc(S(=O)(=O)N(C)c3ccc(F)cc3)cc2c1=O | 0.3 | 0.2 | -0.7 | 0.2 | -1.2 | -4.3
CCN1CCN(CCNC(=O)CCc2c(C)c3c(C)nn(-c4ccccc4)c3n(C)c2=O)CC1 | -4.2 | 0.6 | -16.9 | 1.8 | -46.2* | -2.2
Fc1ccc(Nc2c(-c3ccco3)nc3ccccn23)cc1 | 31.1*! | -0.3 | 1.0 | -0.9 | -2.6 | -3.4
Cc1cc(C)nc(NS(=O)(=O)c2ccc(NC(=O)COc3ccccc3)cc2)n1 | 8.7 | -0.3 | -7.2 | 1.0 | -17.5 | -3.4
